# CHX counter: counter-screen hit for Shiga toxin inhibitors, cycloheximide; cell reporter, cycloheximide protein synthesis inhibition counterscreen; max response, %; hit rate 12% among 300,000; AID 2314; in the data active means max response mostly above about 13%, no sharp cut-off; inactive means mostly below about 14%; further: read at 38.3 µM for the half of the compounds with a filed dose
# Pf growth 48h: inhibits P. falciparum growth in the first generation, 48 h; P. falciparum luciferase growth in erythrocytes, 48 h; Potency, µM (doses to about 28.7 µM), usual class: inhibitors; hit rate 5.9% among 310,000; AID 504832; active means well fitted inhibition curve with a large enough effect; inconclusive means small, poorly fitted or top-dose-only effect, or another doubt; inactive means no such curve, though single readings can be large or run the other way
#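 A one-generation exposure of luciferase-tagged malaria parasites in RPMI 1640/Albumax erythrocyte culture, 37 C and 5% CO2. Inhibition is inferred from decreased luminescence after adding detection reagent.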
# Shiga toxin inh: Shiga toxin inhibition; Vero cells, Shiga toxin protein synthesis inhibition reporter; inhibition, % at 38.7 µM; hit rate 9.2% among 290,000; AID 2315; in the data active means inhibition mostly above about 28%, no sharp cut-off; inactive means mostly below about 43%
# NS1 function inh: blocks influenza NS1 protein function; hit rate 0.4% among 270,000; Potency, µM (highest dose often 46.1 µM); further: actives are rising curves; nearly all actives have a fitted effect of over 50% in size
#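 S. cerevisiae expressing influenza A NS1, grown in glucose, washed, then diluted 1:100 into pH 6.0 -URA galactose medium with 23 nl compound. Growth recovery read as OD600; NS1-free strain serves as control.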
# SARS PLP yeast: blocks SARS-CoV papain-like protease in a yeast assay; hit rate 0.19% among 330,000; Potency, µM (titrated, usually from 32.9 µM), most hits filed as activators; AID 485353; S. cerevisiae expressing SARS-CoV PLpro, growth rescue; further: nearly all actives have a fitted effect of over 55% in size
# Pf growth 96h: inhibits malaria parasite growth, 96 h; P. falciparum luciferase reporter growth, 96 h; Potency, µM (series often up to 28.7 µM), actives largely listed as inhibitors; hit rate 6.9% among 320,000; active means well fitted inhibition curve with a large enough effect; inconclusive means small, poorly fitted or top-dose-only effect, or another doubt; inactive means no such curve, though single readings can be large or run the other way
#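 P. falciparum expressing integrated firefly luciferase grown in erythrocytes (2% hematocrit, 0.05% parasitemia final) with compounds for 96 hours at 37 C, 5% CO2. Growth inhibition read as loss of luminescence after adding luciferase detection reagent.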
# A number is an active result; – = inactive; ? = inconclusive; · = no result shown. An excerpt weighted towards active compounds, which were near 21% of everything screened. Unless noted, the call rests on the fitted dose curve.
SMILES,CHX counter,Pf growth 48h,Shiga toxin inh,NS1 function inh,SARS PLP yeast,Pf growth 96h
CN(C(=O)c1ccc2ccccc2c1)c1ccccn1,30.1,–,–,–,–,–
Cc1ccsc1/C=N/NC(=O)c1nnn(-c2nonc2N)c1-c1ccccc1,–,–,–,–,–,–
N#C/C(=C\c1ccccc1)C(=O)OCC(=O)N1CCCC1,–,9.3µM,–,·,–,–
CCCN1Cc2cccc(C(=O)NCCc3ccccc3)c2C1=O,–,–,–,–,–,–
C[n+]1ccc(C(=O)Nc2ccccc2Cl)cc1,–,–,–,–,?,13.1µM
O=c1ccn(CCCBr)c(=O)[nH]1,–,–,–,–,–,–
Cn1c(=O)c2c(nc(SCCOc3ccc4ccc(=O)oc4c3)n2C)n(C)c1=O,–,–,–,–,–,13.1µM
COCCN(CC1CCCN(C2Cc3ccccc3C2)C1)C(=O)c1cccs1 (stereo not given),27.1,?,29.0,–,–,–
Cc1cnc(C(=O)Oc2c(C)ccc(C)c2C)cn1,–,–,–,·,–,–
CC(C)c1cc(C(=O)OCC(=O)N2CCN(C(=O)c3ccco3)CC2)c(O)c(C(C)C)c1,–,–,–,–,–,–
O=C(/C=C/c1ccccc1)Nc1cccnc1Oc1ccccc1F,62.2,–,75.6,–,–,–
O=C1NCCN(C(=O)CCc2nnc(-c3ccsc3)o2)C1c1ccc(F)cc1 (stereo not given),–,–,–,–,–,–
C/C(CCc1ccccc1)=N\NC(=O)CC(=O)NCCc1ccccc1,–,–,–,–,–,–
CC(C)(C)NC(=O)CN(CCN1CCOCC1)C(=O)CNS(=O)(=O)c1ccccc1,–,–,–,–,–,–
O=Cc1ccccc1OCc1ccc2c(c1)OCO2,46,–,100,–,–,?
CCOc1ccccc1N(C)C(=O)c1ccc2c(=O)n3c(nc2c1)CCCCC3,–,?,–,–,–,1.5µM
Cc1ccc(C(C(=O)NC2CCCC2)N(C(=O)c2csnn2)c2ccccc2)o1 (stereo not given),–,–,–,–,–,?
CC1(C)N=C(N)N=C(N)N1c1ccc(OCCCOc2ccccc2)c(Cl)c1,–,0.026µM,–,–,–,0.023µM
COc1cccc(C(=O)Nc2cc(-c3cn4cccnc4n3)ccc2C)c1,–,–,–,–,–,?
CN(C)CCNS(=O)(=O)c1ccc(N2CCN(c3ccc(F)cc3)CC2)c([N+](=O)[O-])c1,–,11.7µM,–,–,–,?
COc1nc(N2CCOCC2)nc(C)c1[N+](=O)[O-],–,–,–,–,–,12µM
c1ccc(-c2nc(-c3ccccn3)no2)cc1,–,–,–,–,–,–
O=C(NCc1ccc(F)cc1)C1CCN(S(=O)(=O)c2ccc3c(c2)OCCCO3)CC1,–,–,–,–,–,?
CCOC(=O)C1=C(C)NC(=NC)SC1c1ccccc1 (stereo not given),–,–,–,–,–,–
COc1ccccc1CNC(=O)[C@H](Cc1c[nH]c2ccccc12)NC(=O)[C@@H]1Cc2ccccc2CN1,–,?,–,–,–,10µM
SMILES,CHX counter,Pf growth 48h,Shiga toxin inh,NS1 function inh,SARS PLP yeast,Pf growth 96h
O=C(NC(=S)NCC1CCCO1)c1ccccc1Br (stereo not given),–,–,–,–,–,–
CC(=O)Nc1cccc(NC(=O)c2cc(-c3cccnc3)nc3ccc(Br)cc23)c1,–,5.2µM,–,?,–,?
CC(C)Nc1nc2c(c(=O)n(C)c(=O)n2C)n1C,–,–,–,–,–,–
CCOc1ccc(C(=O)Nc2c(C(=O)N3CCC(N4CCCCC4)CC3)oc3ccccc23)cc1,–,?,–,–,–,?
CCCOc1ccc(N2C(=O)CC(SC(=N)N3N=C(c4ccccc4)CC3c3ccccc3)C2=O)cc1 (stereo not given),–,2.3µM,–,·,–,–
CCOc1ccc(N(CC(=O)NC2CCCCC2)C(=O)CCC(=O)Nc2ccccn2)cc1,–,?,–,–,–,–
O=C(COC(=O)c1cc([N+](=O)[O-])ccc1N1CCOCC1)Nc1ccc(Cl)cn1,–,–,–,–,–,?
Cc1csc(NC(=O)C2CCCO2)n1 (stereo not given),–,–,–,–,–,–
Cc1cc(/C=C2\C(=N)N3N=C(CC(=O)N4CCOCC4)SC3=NC2=O)c(C)n1Cc1ccccc1,–,–,–,–,–,–
Cc1ccnc(N/N=C/c2ccccc2)n1,28,–,57,–,–,–
O=C(Cn1nc(-c2nn(CC(=O)c3ccccc3)c3[n+]2CCCCC3)[n+]2c1CCCCC2)c1ccccc1,–,?,–,–,–,–
CC1=C(C(=O)Nc2ccccn2)C(c2ccc3c(c2)OCO3)C2=C(CC(C)(C)CC2=O)N1 (stereo not given),15.7,–,–,·,–,–
CCOC(=O)N1CCN(C(=O)C2CCCN(c3ncnc4c3nc3n4CCCCC3)C2)CC1 (stereo not given),–,–,–,–,–,?
COC(=O)c1c(-c2ccccc2)c[nH]c1C,23.8,–,81.9,–,–,–
O=C(N/N=C/c1ccc2c(c1)OCO2)c1cccc2ccccc12,–,–,–,–,–,–
CCCCN(C)CCNC(=O)c1cc2c(-c3cccc(OC)c3)nn(C)c2s1,–,1.5µM,–,–,–,–
COc1cc(NC(=S)N2CCCC(CO)C2)cc(OC)c1 (stereo not given),–,–,–,–,–,–
CCCCCCCn1c2c(c(=N)c3c1CCC3)CCCC2,–,0.29µM,–,–,–,–
CCOCCc1nn2c(=O)cc(CSCC(=O)Nc3ccccc3)nc2s1,21.3,?,–,–,–,–
COc1ccc(OC)c(NC(=O)C2CCN(Cc3cnn(-c4ccccc4)c3-n3cccc3)CC2)c1,–,·,–,–,–,?
Cc1nnc(SCC(=O)NC2CC2)n1-c1ccccc1,–,–,–,–,?,4.7µM
Cc1ccc(C(=O)Nc2nc3c(s2)CCCC3)o1,–,–,–,–,–,13µM
CN(Cc1c(C(=O)N/N=C/c2cc(F)ccc2F)nnn1-c1nonc1N)C1CCCCC1,–,?,–,–,–,–
COc1ccc2c(c1[N+](=O)[O-])CCC/C2=N/OC(=O)c1cccc2ccccc12,–,–,–,–,–,·
N/C(=N\OC(=O)c1cccs1)c1ccccc1,35,–,80,–,–,?
CC(C)Oc1ccc(C(=O)OCC(=O)NCCNC(=O)COC(=O)c2ccc(OC(C)C)cc2)cc1,–,?,–,–,–,13.1µM
CCN(CC)CCNC(=O)CNC(=O)c1nn(-c2ccc(OC)c(OC)c2)c(=O)c2ccccc12,–,–,–,–,–,?
